Results published in the supplement of paper PMC10477191.
± gives the standard deviation of the averaged measurements.

System: Drosophila ezoana antennal basiconic sensillum ab5
Test: odor-evoked OSN spike response (post minus pre-stimulus); higher = stronger neuronal excitation
Conditions: odor dilution: 10^-4
Procedure: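 Single sensillum recordings from antennal basiconic sensilla of D. ezoana. A 500 ms pulse of odorant (10^-4 in mineral oil or DMSO) was delivered; the response is the change in action potential frequency between the 1 s pre- and post-stimulus windows (spikes/s).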

| SMILES | odor-evoked OSN spike response [spikes/s] |
| --- | --- |
| CC(=O)c1ccccc1 [Acetophenone] | 77.7 ± 24 |
| COc1cccc(OC)c1O [Phenol, 2,6-dimethoxy- (powder)] | 86.2 ± 29 |
| CC(=O)OC/C=C(\C)CCC=C(C)C [geranyl acetate] | 112 ± 41 |
